Assay results: the supplement of paper PMC11732987, “Enantioselective OTUD7B fragment discovery through chemoproteomics screening and high-throughput optimisation” (Communications Chemistry, 2025)

Assays:
Experiment in all cases: log2 ratio of Biotin-Ahx-Ub-VS probe labelling (fragment/DMSO); higher = less target engagement (more negative = stronger competition), active = hit call of the paper (q ≤ 0.05, log2 ratio ≤ -1)
Conditions in all cases: compound concentration: 200 uM; treatment time: 3 h
ALG13 = biological target: T1, ALG13 (UniProt Q9NP73)
T1 sequence (whole entry): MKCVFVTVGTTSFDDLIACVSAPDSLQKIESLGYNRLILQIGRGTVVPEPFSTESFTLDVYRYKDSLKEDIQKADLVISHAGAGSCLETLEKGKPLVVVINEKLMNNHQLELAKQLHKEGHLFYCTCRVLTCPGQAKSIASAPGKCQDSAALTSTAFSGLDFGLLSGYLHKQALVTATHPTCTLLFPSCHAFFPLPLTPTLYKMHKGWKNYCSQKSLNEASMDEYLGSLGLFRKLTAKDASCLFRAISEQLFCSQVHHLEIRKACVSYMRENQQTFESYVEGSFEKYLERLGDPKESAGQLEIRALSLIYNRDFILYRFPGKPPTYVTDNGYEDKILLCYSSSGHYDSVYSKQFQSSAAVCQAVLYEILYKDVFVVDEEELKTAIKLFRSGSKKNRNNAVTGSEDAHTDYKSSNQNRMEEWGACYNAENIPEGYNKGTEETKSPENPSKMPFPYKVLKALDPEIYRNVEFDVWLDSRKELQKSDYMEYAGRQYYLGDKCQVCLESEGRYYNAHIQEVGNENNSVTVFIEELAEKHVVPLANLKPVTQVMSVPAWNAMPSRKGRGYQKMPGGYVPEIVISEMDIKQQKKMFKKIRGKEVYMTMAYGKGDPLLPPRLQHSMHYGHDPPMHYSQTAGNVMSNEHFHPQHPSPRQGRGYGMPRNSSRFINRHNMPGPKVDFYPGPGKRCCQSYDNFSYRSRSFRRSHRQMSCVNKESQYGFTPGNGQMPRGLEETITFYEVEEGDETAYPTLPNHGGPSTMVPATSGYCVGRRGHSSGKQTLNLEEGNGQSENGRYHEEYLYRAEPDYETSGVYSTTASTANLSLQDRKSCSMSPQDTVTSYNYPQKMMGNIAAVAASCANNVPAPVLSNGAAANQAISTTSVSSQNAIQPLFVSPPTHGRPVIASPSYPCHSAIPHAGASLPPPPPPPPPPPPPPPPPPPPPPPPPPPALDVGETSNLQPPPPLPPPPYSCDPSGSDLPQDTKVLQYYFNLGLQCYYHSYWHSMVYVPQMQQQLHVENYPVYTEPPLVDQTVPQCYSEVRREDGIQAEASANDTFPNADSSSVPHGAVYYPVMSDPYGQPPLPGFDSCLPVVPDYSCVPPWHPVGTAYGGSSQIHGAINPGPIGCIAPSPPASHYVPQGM
Procedure, shortened: (§1)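 HEK293T lysate (495 µg per sample, in Tris/CHAPS/IGEPAL buffer with protease inhibitors) was treated in triplicate with fragment at 200 µM or with DMSO for 3 h. It was then treated with Biotin-Ahx-Ub-VS (0.5 µM final) for 1 h. Labelled DUBs were NeutrAvidin-enriched, digested with LysC and trypsin, and run by diaPASEF LC-MS/MS. Spectronaut label-free quantities were global-median-normalised. Values are average log2 ratios fragment/DMSO by unpaired t-test, using proteins with ≥2 unique peptides.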

ATXN3 = ATXN3 (UniProt P54252)
Procedure, shortened: as §1

BAP1 = biological target: T2, BAP1 (UniProt Q92560)
T2 sequence (whole entry): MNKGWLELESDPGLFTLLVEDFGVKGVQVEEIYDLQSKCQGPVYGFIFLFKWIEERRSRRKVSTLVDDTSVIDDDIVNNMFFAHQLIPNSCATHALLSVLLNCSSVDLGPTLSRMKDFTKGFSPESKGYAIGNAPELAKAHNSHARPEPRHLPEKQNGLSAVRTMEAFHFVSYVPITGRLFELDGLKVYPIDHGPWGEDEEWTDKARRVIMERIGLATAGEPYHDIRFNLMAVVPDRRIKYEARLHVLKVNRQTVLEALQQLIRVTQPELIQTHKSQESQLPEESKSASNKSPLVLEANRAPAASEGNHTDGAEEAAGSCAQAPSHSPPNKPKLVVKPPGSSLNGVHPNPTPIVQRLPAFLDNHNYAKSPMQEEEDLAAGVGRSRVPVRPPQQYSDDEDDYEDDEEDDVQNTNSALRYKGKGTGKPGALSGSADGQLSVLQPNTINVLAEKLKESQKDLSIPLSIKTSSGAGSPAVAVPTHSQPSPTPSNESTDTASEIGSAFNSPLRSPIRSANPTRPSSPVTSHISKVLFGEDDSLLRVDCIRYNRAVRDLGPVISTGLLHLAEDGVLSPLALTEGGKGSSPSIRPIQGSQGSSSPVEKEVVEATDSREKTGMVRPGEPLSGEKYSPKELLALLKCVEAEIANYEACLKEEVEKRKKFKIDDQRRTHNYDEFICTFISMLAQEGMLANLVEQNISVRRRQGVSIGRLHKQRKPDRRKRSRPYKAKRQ
Procedure, shortened: as §1

EIF3F = EIF3F (UniProt O00303)
Procedure, shortened: as §1

EIF3H = EIF3H (UniProt O15372)
Procedure, shortened: as §1

FAM105A = biological target: T3, FAM105A (UniProt Q9NUU6)
T3 sequence (whole entry): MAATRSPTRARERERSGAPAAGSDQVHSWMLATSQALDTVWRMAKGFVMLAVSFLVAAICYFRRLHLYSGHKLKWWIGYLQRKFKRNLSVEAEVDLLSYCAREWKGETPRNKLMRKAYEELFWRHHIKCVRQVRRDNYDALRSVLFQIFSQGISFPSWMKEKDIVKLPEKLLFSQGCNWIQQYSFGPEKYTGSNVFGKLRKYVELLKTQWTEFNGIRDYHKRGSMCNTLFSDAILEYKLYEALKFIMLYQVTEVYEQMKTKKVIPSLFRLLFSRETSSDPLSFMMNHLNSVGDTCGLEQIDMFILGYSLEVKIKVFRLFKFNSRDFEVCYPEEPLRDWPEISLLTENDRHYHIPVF
Procedure, shortened: as §1

OTUB1 = OTUB1 (UniProt Q96FW1)
Procedure, shortened: as §1

OTUD4 = biological target: T4, OTUD4 (UniProt Q01804)
T4 sequence (whole entry): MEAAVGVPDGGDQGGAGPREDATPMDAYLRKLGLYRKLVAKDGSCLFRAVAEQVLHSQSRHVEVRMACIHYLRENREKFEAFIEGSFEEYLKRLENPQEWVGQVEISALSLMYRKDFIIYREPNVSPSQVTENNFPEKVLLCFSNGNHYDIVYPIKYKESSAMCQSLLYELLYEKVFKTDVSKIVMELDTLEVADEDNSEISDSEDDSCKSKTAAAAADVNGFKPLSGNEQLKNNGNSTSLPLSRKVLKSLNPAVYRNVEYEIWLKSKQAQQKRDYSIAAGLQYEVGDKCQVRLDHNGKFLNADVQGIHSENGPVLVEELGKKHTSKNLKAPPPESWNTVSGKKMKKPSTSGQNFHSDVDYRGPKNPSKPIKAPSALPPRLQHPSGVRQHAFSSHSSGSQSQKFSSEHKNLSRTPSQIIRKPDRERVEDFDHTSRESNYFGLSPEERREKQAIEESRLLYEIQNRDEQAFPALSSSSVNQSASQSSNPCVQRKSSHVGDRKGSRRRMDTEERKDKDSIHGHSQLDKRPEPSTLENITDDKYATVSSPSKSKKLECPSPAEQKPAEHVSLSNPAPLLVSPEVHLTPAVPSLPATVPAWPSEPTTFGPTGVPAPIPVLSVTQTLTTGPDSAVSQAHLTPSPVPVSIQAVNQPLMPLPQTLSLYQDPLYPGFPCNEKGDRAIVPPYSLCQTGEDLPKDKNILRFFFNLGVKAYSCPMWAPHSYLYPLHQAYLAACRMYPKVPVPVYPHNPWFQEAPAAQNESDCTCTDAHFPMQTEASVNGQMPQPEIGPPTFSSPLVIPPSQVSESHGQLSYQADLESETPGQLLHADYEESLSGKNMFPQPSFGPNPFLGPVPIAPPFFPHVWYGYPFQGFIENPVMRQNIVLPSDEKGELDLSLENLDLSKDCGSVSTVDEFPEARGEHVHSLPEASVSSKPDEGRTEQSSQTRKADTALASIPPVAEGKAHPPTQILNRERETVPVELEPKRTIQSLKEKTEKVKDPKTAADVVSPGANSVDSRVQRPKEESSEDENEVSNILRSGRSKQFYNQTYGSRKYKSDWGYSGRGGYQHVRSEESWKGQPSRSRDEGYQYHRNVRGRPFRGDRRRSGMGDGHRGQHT
Procedure, shortened: as §1

OTUD5 = biological target: T5, OTUD5 (UniProt Q96G74)
T5 sequence (whole entry): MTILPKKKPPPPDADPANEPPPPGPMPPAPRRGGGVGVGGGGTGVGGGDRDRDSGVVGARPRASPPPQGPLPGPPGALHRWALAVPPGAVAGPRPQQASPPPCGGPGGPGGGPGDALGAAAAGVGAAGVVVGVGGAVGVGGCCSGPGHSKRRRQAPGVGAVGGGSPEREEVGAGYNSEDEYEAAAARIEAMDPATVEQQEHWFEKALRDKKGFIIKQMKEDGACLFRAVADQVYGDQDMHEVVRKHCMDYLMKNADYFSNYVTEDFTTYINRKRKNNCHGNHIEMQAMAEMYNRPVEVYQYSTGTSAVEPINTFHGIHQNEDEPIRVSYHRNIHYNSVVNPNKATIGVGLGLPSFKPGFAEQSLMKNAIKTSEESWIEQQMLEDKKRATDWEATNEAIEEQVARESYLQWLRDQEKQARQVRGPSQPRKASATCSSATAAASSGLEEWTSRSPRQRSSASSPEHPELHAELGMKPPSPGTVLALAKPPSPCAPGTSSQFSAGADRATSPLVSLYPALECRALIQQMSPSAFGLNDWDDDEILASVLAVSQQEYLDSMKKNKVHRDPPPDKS
Procedure, shortened: as §1

Measured: log2 ratio of Biotin-Ahx-Ub-VS probe labelling

EIF3H, sequence (O15372 whole entry): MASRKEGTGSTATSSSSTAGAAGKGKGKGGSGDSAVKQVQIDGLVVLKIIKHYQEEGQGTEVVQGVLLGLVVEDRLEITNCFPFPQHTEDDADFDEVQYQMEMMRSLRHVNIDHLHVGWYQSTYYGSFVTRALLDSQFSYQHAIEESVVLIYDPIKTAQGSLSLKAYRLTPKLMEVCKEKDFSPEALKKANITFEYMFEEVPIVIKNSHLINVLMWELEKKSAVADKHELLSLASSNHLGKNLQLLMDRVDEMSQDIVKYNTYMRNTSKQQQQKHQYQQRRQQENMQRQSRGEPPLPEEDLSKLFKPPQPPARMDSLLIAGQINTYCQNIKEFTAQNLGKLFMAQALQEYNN
OTUB1, sequence (Q96FW1 whole entry): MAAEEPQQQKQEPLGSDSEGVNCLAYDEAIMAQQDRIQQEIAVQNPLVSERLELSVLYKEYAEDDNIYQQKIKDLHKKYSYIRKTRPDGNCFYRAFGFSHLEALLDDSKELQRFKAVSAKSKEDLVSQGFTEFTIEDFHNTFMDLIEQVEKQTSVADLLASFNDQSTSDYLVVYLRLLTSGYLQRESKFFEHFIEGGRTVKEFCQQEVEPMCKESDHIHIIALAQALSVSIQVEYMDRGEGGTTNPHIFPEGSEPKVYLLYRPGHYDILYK
EIF3F, sequence (O00303 whole entry): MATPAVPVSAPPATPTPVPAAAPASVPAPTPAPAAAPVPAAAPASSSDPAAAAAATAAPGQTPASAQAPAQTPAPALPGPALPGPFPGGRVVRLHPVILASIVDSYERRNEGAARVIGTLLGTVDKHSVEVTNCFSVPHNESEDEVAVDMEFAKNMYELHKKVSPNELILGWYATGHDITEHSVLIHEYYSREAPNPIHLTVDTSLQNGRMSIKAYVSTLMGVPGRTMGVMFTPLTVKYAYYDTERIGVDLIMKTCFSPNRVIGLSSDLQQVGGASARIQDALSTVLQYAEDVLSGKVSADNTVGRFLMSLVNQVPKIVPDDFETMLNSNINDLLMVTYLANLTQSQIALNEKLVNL
ATXN3, sequence (P54252 whole entry): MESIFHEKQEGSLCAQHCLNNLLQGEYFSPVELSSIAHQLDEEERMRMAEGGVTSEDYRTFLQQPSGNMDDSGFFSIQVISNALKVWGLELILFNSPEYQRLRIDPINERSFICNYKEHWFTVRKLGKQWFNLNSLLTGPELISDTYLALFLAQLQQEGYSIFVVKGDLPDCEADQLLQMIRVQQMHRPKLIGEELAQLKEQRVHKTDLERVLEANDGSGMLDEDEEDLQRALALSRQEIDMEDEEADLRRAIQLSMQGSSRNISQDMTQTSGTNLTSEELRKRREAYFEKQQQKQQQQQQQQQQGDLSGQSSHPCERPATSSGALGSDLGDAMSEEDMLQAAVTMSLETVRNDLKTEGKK

NC(=O)C1CCCCN1C(=O)CCl (centres undefined)
inactive: ALG13 0.0736 | ATXN3 -0.889 | BAP1 -0.748 | EIF3F 0.103 | EIF3H 0.0122 | FAM105A -0.18 | OTUB1 -0.182 | OTUD4 -0.464 | OTUD5 -0.638
